Reference: PubChem BioAssay AID620 (Sanford-Burnham Center for Chemical Genomics, 2007)
About 360 (0.41%) of roughly 87,000 compounds were called active. Rule as the data show it: active = cytotoxicity above about 50%; inactive = the rest. What follows is part of a selection rich in actives, with near analogues and random picks from the rest.

Assay: HT1080 cell viability loss – fluorescence readout (AID 620);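 also: cells exposed to compound overnight then 4 h with Alamar Blue; 0% = vehicle DMSO and 100% = killing control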
Conditions: at 10 µM, stronger effect = higher value

Compound	cytotoxicity
COC(=O)[C@@H]1[C@@H](C(=O)OC)C2(c3ccccc3-c3ccccc32)N(c2ccc(Cl)cc2)N1C#N	2.6% (inactive)
CC(C)CCP(=O)(O)c1ccccc1	0.8% (inactive)
Cc1nc2c(=O)n(C)c(=O)nc-2n(C)n1	103% (active)
O=C1CC(N2CCC(n3c(=O)[nH]c4ccccc43)CC2)C(=O)N1Cc1ccccc1 (stereo not given)	13.4% (inactive)
COc1ccc(C2NCc3ccc4c(c3-n3cccc32)OCO4)cc1OC (stereo not given)	-2.8% (inactive)
CCCCn1c(=O)c(C(=O)NCc2ccncc2)c(O)c2ccccc21	4.9% (inactive)
CCC(=NC1CC1)c1c(O)n(C2CCCCC2)c(=O)[nH]c1=O	15.1% (inactive)
CON(C)C(=O)Nc1ccc(Cl)cc1	1.8% (inactive)
O=c1[nH]c2ccccc2n1C1CCN(CCCC(c2ccc(F)cc2)c2ccc(F)cc2)CC1	91.3% (active)
COC(=O)C[C@]1(C(=O)OC)CN(C#N)N(c2ccc(Cl)cc2)C12c1ccccc1-c1ccccc12	93.9% (active)
COc1ccc(C2C(C(=O)N3CCC4(CC3)OCCO4)c3cc(OC)c(OC)cc3C(=O)N2C)cc1 (stereo not given)	-12.7% (inactive)
C[C@H]1CCC/C=C/C2C[C@H](O)CC2[C@H](O)/C=C/C(=O)O1 (stereo not given in full)	83.3% (active)
CCC(=NCCc1c[nH]c2ccccc12)c1c(O)n(C)c(=O)n(C)c1=O	3.2% (inactive)
O=C(CN1C2CCC1CC(O)(c1cccnc1)C2)Nc1ccc2c(c1)OCO2 (stereo not given)	2.5% (inactive)
O=c1c2ccccc2[nH]c(=S)n1-c1ccc2c(c1)OCO2	-0.8% (inactive)
Cc1cccc(-n2c(O)c(C=NCCCN3CCOCC3)c(=O)[nH]c2=O)c1C	-0.3% (inactive)
O=C(Nc1ccc(Cl)cc1)Nc1nccs1	61.1% (active)
COC(=O)C1CN(C#N)N(c2ccc(Cl)cc2)C12c1ccccc1-c1ccccc12 (stereo not given)	84.3% (active)
CCCN1CC(C)C(OC(C)=O)(c2ccccc2)CC1C (stereo not given)	1.2% (inactive)
CCOC(=O)C1C(=O)NC23CCCC2C1c1ccccc1O3 (stereo not given)	13.5% (inactive)

Compound	cytotoxicity
C[C@H]1CCC[C@@H](O)CCC/C=C/c2cc(O)cc(O)c2C(=O)O1	12.8% (inactive)
COc1cccc(OC)c1C1=NCC(=O)Nc2c1oc1ccc(Br)cc21	64.8% (active)
CCOC(=O)c1c(C)n(CCN2CCN(C)CC2)c2ccc(OC)cc12	9.6% (inactive)
CC(=O)Nc1ccc(S(=O)(=O)NC(CC(=O)N2CCC3(CC2)OCCO3)C(C)C)cc1 (stereo not given)	4.2% (inactive)
CCOC(=O)C1SC2(C(F)F)CC1(O)c1c(c(OC)c3occc3c1OC)O2 (stereo not given)	5.2% (inactive)
C=CCn1c(O)c(C=NCCCOc2ccc(CC)cc2)c(=O)[nH]c1=S	-6.1% (inactive)
O=C1CC(N2CCC(n3c(=O)[nH]c4ccccc43)CC2)C(=O)N1c1ccc(F)cc1 (stereo not given)	2% (inactive)
COc1ccc(CCNC(C)CCc2ccc(OC)cc2)cc1 (stereo not given)	-9.1% (inactive)
COc1ccccc1N1C(=O)NC(=O)C(CCc2ccncc2)(CCc2ccncc2)C1=O	-6.4% (inactive)
CC(=O)c1cccc(NC2=NCC(C)S2)c1 (stereo not given)	1.4% (inactive)
COC(=O)CC1NC2CCCCC2NC1=O (stereo not given)	3.2% (inactive)
CC1=CC(=C2C(=O)NC(=S)NC2=O)C=C(C(F)(F)F)N1C	1.5% (inactive)
C[C@H]1CCCC(=O)CCC/C=C/c2cc(O)cc(O)c2C(=O)O1	-0.7% (inactive)
COc1ccc(C2NCc3ccc4c(c3-n3cccc32)OCO4)cc1O (stereo not given)	67.8% (active)
CCN(CC)c1ccc(N=Cc2c(O)n(-c3ccc(OC)cc3)c(=O)[nH]c2=O)cc1	0.4% (inactive)
O=C1CN=C(c2ccccc2)c2oc3ccc(Br)cc3c2N1	8.1% (inactive)
OC1(CN2CCOCC2)C2CC3CC(C2)CC1C3 (stereo not given)	-20.1% (inactive)
CCOP(=O)(C#CC(C)(C)C)C(O)(c1ccccc1)C(F)(F)F (stereo not given)	6.8% (inactive)
c1cc2n(c1)-c1c(ccc3c1OCO3)CNC2c1ccc2c(c1)OCO2 (stereo not given)	3.4% (inactive)
CCC(=Nc1ccc2c(c1)CCC2)c1c(O)n(C2CCCCC2)c(=O)[nH]c1=O	-1.6% (inactive)
